Experimental data reported in the supplement of paper PMC8728848.
Shown is part of a subset that was picked to be rich in the strongest signals.

B1: CVNH3T (Magnaporthe grisea) (protein)
chain: GSHIGPYGNYAGNFSGSSRDICLDGARLRAECRRGDGGYSTSVIDLNRYLSNDNGHFRWVSGGGGGGGTATVTVQQGDTLRDIGRRFDCDFHEIARRNNIQNEDLIYPGQVLQVPTKGGSGGGAGNFWDSARDVRLVDGGKVLEAELRYSGGWNRSRIYLDEHIGNRNGELIHC
B2: Fap1 (Streptococcus parasanguis) (protein)
chain: KATSKGTEEKQDSVRENLDKMISEAEVLNDMAARKLITLDAEQQLELMKSLVATQSQLEATKNLIGDPNATVADLQIAYTTLGNNTQALGNELIKLNPNGQIYAVLNNTEASRAATLRSTTTGTKTTFTISDFSNGGTQYYWAGGNANNLKNPISSISAVYDSATGKISWTVEYDPTTILKSPALKTLKTYTGIYIDTSSDSKLSTPTNVLIDGAATNPVTNFYGNGSKGIEYVSKGTTKGVTKHTITFDTAFSGRANDLADLEIKMLAATTLSDPHFYEDGSKGNYGRYNGQTAPYVIANDSGTAIGGYQVSGVNADSIPSDTT

Legend:
Test in all cases: glycan array binding signal (z-score within array); higher = stronger binding
Conditions in all cases: glycan notation: IUPAC condensed, linker removed
Fuc(a1-2)Gal = target: Fuc(a1-2)Gal
Summary of the method: (§1)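 Glycan array binding is given as a within-array Z-score, which can be read as non-binding when negative. The arrays, 3228 of them, came from the Consortium for Functional Glycomics database and were retained only where the protein sequence was available. Z-scores were averaged across arrays of the same protein sequence at different concentrations or buffers and across linkers.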

[1] = target: Fuc(a1-2)[Gal(a1-3)]Gal(b1-4)GlcNAc
Summary of the method: as §1

[2] = target: Fuc(a1-2)[Gal(a1-3)]Gal(b1-4)[Fuc(a1-3)]GlcNAc
Summary of the method: as §1

Gal(a1-4)Gal(b1-4)GalNAc = target: Gal(a1-4)Gal(b1-4)GalNAc
Summary of the method: as §1

Gal(b1-2)Gal = target: Gal(b1-2)Gal
Summary of the method: as §1

[3] = target: Gal(b1-3)GalNAc(b1-3)Gal(a1-4)Gal(b1-4)Glc
Summary of the method: as §1

Gal(b1-4)Glc6S = target: Gal(b1-4)Glc6S
Summary of the method: as §1

[4] = target: GlcNAc(a1-3)Gal(b1-4)GlcNAc
Summary of the method: as §1

[5] = target: GlcNAc(b1-2)Gal(b1-3)GlcNAc
Summary of the method: as §1

[6] = target: GlcNAc(b1-3)[GlcNAc(b1-6)]GlcNAc
Summary of the method: as §1

[7] = target: GlcNAc(b1-4)Gal(b1-4)GlcNAc
Summary of the method: as §1

[8] = target: GlcNAc(b1-4)GlcNAc(b1-4)GlcNAc(b1-4)GlcNAc(b1-4)GlcNAc
Summary of the method: as §1

[9] = target: Man(a1-3)[Man(a1-6)]Man(a1-6)[Man(a1-3)]Man(b1-4)GlcNAc(b1-4)GlcNAc
Summary of the method: as §1

[10] = target: Neu5Ac(a2-3)Gal(b1-3)GalNAc(b1-3)Gal(a1-4)Gal(b1-4)Glc
Summary of the method: as §1

[11] = target: Neu5Ac(a2-3)Gal(b1-3)GlcNAc
Summary of the method: as §1

[12] = target: Neu5Ac(a2-3)Gal6S(b1-4)[Fuc(a1-3)]GlcNAc
Summary of the method: as §1

Neu5Ac(a2-6)GalNAc = target: Neu5Ac(a2-6)GalNAc
Summary of the method: as §1

[13] = target: Neu5Gc(a2-3)Gal(b1-3)[Fuc(a1-4)]GlcNAc
Summary of the method: as §1

Fuc(a1-2)Gal(b1-3)GlcNAc = target: Fuc(a1-2)Gal(b1-3)GlcNAc
Summary of the method: as §1

[14] = target: Fuc(a1-2)Gal(b1-4)[Fuc(a1-3)]GlcNAc
Summary of the method: as §1

[15] = target: Fuc(a1-3)[Gal(b1-4)]GlcNAc
Summary of the method: as §1

[16] = target: Fuc(a1-3)[Gal3S(b1-4)]Glc6S
Summary of the method: as §1

[17] = target: Fuc(a1-3)[Gal3S(b1-4)]GlcNAc6S
Summary of the method: as §1

Fuc(b1-3)GlcNAc = target: Fuc(b1-3)GlcNAc
Summary of the method: as §1

Gal(b1-3)Gal = target: Gal(b1-3)Gal
Summary of the method: as §1

[18] = target: Gal(b1-4)GlcNAc(b1-6)GalNAc
Summary of the method: as §1

Gal3S(b1-4)GlcNAc = target: Gal3S(b1-4)GlcNAc
Summary of the method: as §1

Gal3S6S(b1-4)GlcNAc6S = target: Gal3S6S(b1-4)GlcNAc6S
Summary of the method: as §1

Gal4S(b1-4)GlcNAc = target: Gal4S(b1-4)GlcNAc
Summary of the method: as §1

Gal6S(b1-4)Glc6S = target: Gal6S(b1-4)Glc6S
Summary of the method: as §1

[19] = target: GlcNAc(b1-3)Gal(b1-3)GalNAc
Summary of the method: as §1

Man(a1-3)[Man(a1-6)]Man = target: Man(a1-3)[Man(a1-6)]Man
Summary of the method: as §1

[20] = target: Neu5Ac9Ac(a2-6)Gal(b1-4)GlcNAc
Summary of the method: as §1

| Binder | glycan array binding signal (z-score) (Fuc(a1-2)Gal) | glycan array binding signal (z-score) [1] | glycan array binding signal (z-score) [2] | glycan array binding signal (z-score) (Gal(a1-4)Gal(b1-4)GalNAc) | glycan array binding signal (z-score) (Gal(b1-2)Gal) | glycan array binding signal (z-score) [3] | glycan array binding signal (z-score) (Gal(b1-4)Glc6S) | glycan array binding signal (z-score) [4] | glycan array binding signal (z-score) [5] | glycan array binding signal (z-score) [6] | glycan array binding signal (z-score) [7] | glycan array binding signal (z-score) [8] | glycan array binding signal (z-score) [9] | glycan array binding signal (z-score) [10] | glycan array binding signal (z-score) [11] | glycan array binding signal (z-score) [12] | glycan array binding signal (z-score) (Neu5Ac(a2-6)GalNAc) | glycan array binding signal (z-score) [13] | glycan array binding signal (z-score) (Fuc(a1-2)Gal(b1-3)GlcNAc) | glycan array binding signal (z-score) [14] | glycan array binding signal (z-score) [15] | glycan array binding signal (z-score) [16] | glycan array binding signal (z-score) [17] | glycan array binding signal (z-score) (Fuc(b1-3)GlcNAc) | glycan array binding signal (z-score) (Gal(b1-3)Gal) | glycan array binding signal (z-score) [18] | glycan array binding signal (z-score) (Gal3S(b1-4)GlcNAc) | glycan array binding signal (z-score) (Gal3S6S(b1-4)GlcNAc6S) | glycan array binding signal (z-score) (Gal4S(b1-4)GlcNAc) | glycan array binding signal (z-score) (Gal6S(b1-4)Glc6S) | glycan array binding signal (z-score) [19] | glycan array binding signal (z-score) (Man(a1-3)[Man(a1-6)]Man) | glycan array binding signal (z-score) [20] |
| --- | --- | --- | --- | --- | --- | --- | --- | --- | --- | --- | --- | --- | --- | --- | --- | --- | --- | --- | --- | --- | --- | --- | --- | --- | --- | --- | --- | --- | --- | --- | --- | --- | --- |
| B1 | -0.223 | -0.23 | -0.226 | 5.47 | -0.185 | 6.38 | -0.229 | -0.239 | -0.233 | -0.222 | -0.22 | 5.39 | -0.23 | 6.23 | -0.152 | -0.226 | -0.209 | -0.175 |  |  |  |  |  |  |  |  |  |  |  |  |  |  |  |
| B2 | 1.54 |  |  |  |  |  |  |  |  |  |  |  |  |  |  |  |  |  | 0.203 | 0.342 | 0.377 | 0.012 | 2.23 | 0.144 | -0.318 | 0.546 | -0.22 | 1.8 | 1.82 | -0.521 | 2.08 | 0.624 | 0.638 |
